# Measured values taken from PubChem BioAssay (NCI).
# Compounds without any hit were thinned out: in the full panel of roughly 79,000, 15% have a hit. Values without a mark were called inactive. Activity calls are given as the source filed them. No stated cut-off is given here; in the data, active means growth inhibition above about 70%; inactive means the rest.
# Tests used:
# [1] = NCI Yeast Anticancer Drug Screen. Data for the rad50 strain (AID 155);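 further: 0% = growth of vehicle-only cultures of the same strain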; conditions: S. cerevisiae rad50 strain growth inhibition, stronger effect = higher value
# Method in brief: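 Cells are treated with compound, grown, and their growth is then scored against vehicle-only cultures of the same repair-deficient yeast strain.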
# [2] = NCI Yeast Anticancer Drug Screen. Data for the mec2-1 strain (AID 157); conditions: S. cerevisiae mec2-1 strain, stronger effect = higher value
# Method in brief: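 mec2-1 yeast strain, carrying an alteration in DNA damage repair or cell cycle control, was exposed to compounds; growth inhibition was measured relative to vehicle-treated controls.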
# [3] = NCI Yeast Anticancer Drug Screen. Data for the sgs1 mgt1 strain (AID 161);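 further: 0% = growth of cultures given vehicle only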; conditions: S. cerevisiae sgs1 mgt1 strain, stronger effect = higher value
# Method in brief: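 Yeast cells carrying a defined DNA-repair defect were exposed to test compounds. Growth inhibition was measured relative to vehicle-treated controls.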
# [4] = NCI Yeast Anticancer Drug Screen. Data for the cln2 rad14 strain (AID 165);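 further: 0% = growth equal to vehicle treated cultures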; conditions: S. cerevisiae cln2 rad14 strain, stronger effect = higher value
# Method in brief: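 Yeast carrying cln2 and rad14 alterations (cell cycle control and DNA damage repair) were exposed to compounds. Growth inhibition was measured against vehicle-treated controls.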
# [5] = NCI Yeast Anticancer Drug Screen. Data for the bub3 strain (AID 167); conditions: S. cerevisiae bub3 mutant strain, stronger effect = higher value
# Method in brief: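 Part of a panel of yeast mutants defective in DNA damage repair or cell cycle regulation. Each strain is grown with compound, and inhibition is calculated relative to solvent-treated cultures.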
# [6] = NCI Yeast Anticancer Drug Screen. Data for the mlh1 rad18 strain (AID 175); conditions: S. cerevisiae mlh1 rad18 strain growth inhibition, stronger effect = higher value
# Method in brief: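 Growth inhibition of the yeast strain was measured after compound exposure and expressed relative to vehicle-treated controls. The strain carries defined defects in DNA damage repair.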
# [7] = at 5.0 µM (retest, dose inferred, filed as 0.5)
# [8] = at 50.0 µM (retest, dose inferred, filed as 5.0)
Structure (SMILES),"growth inhibition [1, 7]","growth inhibition [1, 8]",growth inhibition ([1]; at 50.0 µM),"growth inhibition [2, 7]","growth inhibition [2, 8]",growth inhibition ([2]; at 50.0 µM),"growth inhibition [3, 7]","growth inhibition [3, 8]",growth inhibition ([3]; at 50.0 µM),"growth inhibition [4, 7]","growth inhibition [4, 8]",growth inhibition ([4]; at 50.0 µM),"growth inhibition [5, 7]","growth inhibition [5, 8]",growth inhibition ([5]; at 50.0 µM),"growth inhibition [6, 7]","growth inhibition [6, 8]",growth inhibition ([6]; at 50.0 µM)
CCCCCCCCCCCC(=O)N(CC)CC,-3%,99% (active),99.8% (active),1%,99% (active),99.9% (active),-4%,100% (active),99.8% (active),-1%,99% (active),99% (active),2%,100% (active),99.7% (active),14%,99% (active),99.8% (active)
CN(C)CC/C(=N\Nc1ccc(Cl)c(Cl)c1)c1ccccc1,88% (active),99% (active),99.5% (active),69%,100% (active),97.9% (active),98% (active),100% (active),99.6% (active),34%,99% (active),99.5% (active),82% (active),100% (active),99.6% (active),95% (active),99% (active),99.2% (active)
CN=C(N)NN=C(c1ccc(Cl)cc1)c1ccc(Cl)cc1,32%,99% (active),87.8% (active),30%,99% (active),91.2% (active),51%,99% (active),87.5% (active),48%,98% (active),85% (active),52%,99% (active),83.2% (active),25%,98% (active),92.4% (active)
CN(C)c1ccc(-c2c(C#N)c(S)n(NS(=O)(=O)c3ccccc3)c(=O)c2C#N)cc1,94% (active),96% (active),35.4%,31%,95% (active),75.3% (active),38%,95% (active),61.2%,50%,69%,31.8%,45%,93% (active),58.1%,91% (active),94% (active),60.7%
NC(=O)c1ccccc1C(=O)O,-6%,7%,12.9%,-5%,-2%,1.85%,0%,2%,-36.1%,2%,1%,36.9%,2%,9%,0.6%,-5%,5%,5.9%
O=[N+]([O-])c1ccc(S(=O)(=O)C/C=C/CCl)c([N+](=O)[O-])c1,54%,99% (active),99.2% (active),34%,100% (active),99.6% (active),43%,99% (active),99.5% (active),20%,99% (active),99.5% (active),37%,99% (active),99.4% (active),71% (active),99% (active),99.5% (active)
O=c1[nH]c2ccccc2c(O)c1/C=N/C(=S)NCCc1ccccc1,26%,28%,-41.5%,25%,22%,-21.8%,28%,29%,5.4%,21%,11%,9.6%,30%,20%,4.65%,28%,22%,7.5%
S=C(Nc1ccccc1)NC1CC2C=CC1CC2 (configuration not stated),-9%,-4%,-5%,-11%,-12%,7.2%,-4%,2%,1.6%,-23%,-11%,31.6%,-4%,0%,19.6%,-4%,-13%,13.2%
C(=P(c1ccccc1)(c1ccccc1)c1ccccc1)[P+](c1ccccc1)(c1ccccc1)c1ccccc1.[Br][Cu][Br],98% (active),99% (active),99.2% (active),99% (active),99% (active),99.5% (active),99% (active),99% (active),99.2% (active),98% (active),99% (active),98% (active),98% (active),99% (active),99% (active),99% (active),99% (active),99.3% (active)
